Bioassay records deposited in PubChem by Broad Institute.
aSyn 5UTR act – Activators via SNCA 5'UTR binding, MLPCN; alpha-synuclein 5'UTR reporter, activators screen; activity score, % (tested at 7.5 µM), hits read low; actives 7.1% (n = 300,000); in the data active means activity score below about -60%
Numbers stand for hits; 0 = inactive. A selection follows.

SMILES	aSyn 5UTR act
O=C(Nc1ccncc1)c1cc(-c2cccc(Br)c2)nc2ccccc12	0
Cc1ccc(Nc2ncccc2C(=O)O)cc1C	-104
C=CCN1/C(=C2/SC(=S)N(C)C2=O)Sc2ccccc21	-65
O=C(Nc1cccc(Cl)c1N1CCCC1)c1cc2ccccc2o1	-74.1
O=c1c(-c2ccc(O)cc2)coc2cc(O)ccc12	-93
O=C(CSc1nccn1-c1ncc(C(F)(F)F)cc1Cl)c1ccc(Br)cc1	-194.6
CCN(CC)CCNC(=O)/C(=C/c1cn(C)c2ccccc12)NC(=O)c1ccc(OC)c(OC)c1	-64
Cc1ccc(C(=O)Nc2ccc3c(c2)nc(CCNC(=O)c2ccco2)n3C)cc1	-104
O=C(N/N=C/c1cc(Br)cs1)c1ccc2c(c1)OCCO2	-343.5
Fc1cccc(NCc2cn3ccccc3n2)c1	-97
CCC(=O)n1nc(-c2ccc(OC)cc2)nc1SC	-92
O=C(O)c1ccccc1C(=O)Nc1ccc(-c2csc(-c3ccccc3)n2)cc1	-64
Cc1cc(C)nc(N/N=C/c2ccccc2)n1	-73
COc1ccc(NC(=S)Nc2ncccc2C)c(OC)c1	-93
COc1cccc(C(=O)O/N=C(\N)c2ccccn2)c1OC	-74
O=C(NCCc1ccc(F)cc1)c1ccc([N+](=O)[O-])cc1	-78
CCOC(=O)c1ccc(NC(=O)c2cnccn2)cc1	-67
C/C(=N\N1CCN(Cc2ccccc2)CC1)c1ccco1	-80
CCCNC(=O)c1oc2ccc3c(c2c1C)C(=O)CC(C)(C)O3	-89.2
Nc1ccc(-n2nc3ccccc3n2)cc1	0
CC1CCN(CCc2nc3cc(NC(=O)Nc4ccccc4)ccc3n2C)CC1	-84
O=[N+]([O-])c1ccccc1N/N=C\c1ccccc1F	-165
CC(C)(C)c1ccc(/C=C2\Oc3cc(O)ccc3C2=O)cc1	-69
CCOc1ccccc1NC(=O)c1ccc2[nH]c(C)c(C)c2c1	-91
c1ccc(OCCOc2ncnc3sccc23)cc1	-126
SMILES	aSyn 5UTR act
CCOC(=O)c1c(C)oc2c1C(=O)c1ccccc1C2=O	-133.7
COc1cc(/C=N/N=C2/NC(=O)C(CC(=O)O)S2)ccc1OCc1ccc(Cl)cc1 (stereo not drawn)	-149
C/C(=N\Nc1nc2ccc(Cl)cc2o1)c1ccccc1	-66
O=C(Nc1ccc2c(c1)Cc1ccccc1-2)c1cccnc1	-122
COc1cc2sc3ccc(C#CC4(O)CCCCC4)cc3c(=O)c2cc1OC	-136.6
CC(=O)Oc1ccc(/C=N/NC(=S)Nc2ccccc2)cc1	-149
CCOc1ccc(OCC(=O)NCCS(=O)(=O)N2CCN(c3ccc(F)cc3)CC2)cc1	-71.7
Cc1cc(OCc2cccc(Cl)c2)c(C)cc1CN1CCOCC1	-65.1
O=C(Nc1ccc(-c2cn3ccsc3n2)cc1)C1CCCC1	-95.1
CCn1cc(/C=C/C(=O)Nc2ccc(C)cc2Br)cn1	-82
CC(C)CC(=O)Nc1cccc(-c2cn3ccsc3n2)c1	-126.0
O=[N+]([O-])c1ccc(O)c(/C=N/Nc2ccccn2)c1	0
O=C(CC1CCCC1)Nc1nc2ccccc2[nH]1	-123
CCOC(=O)N=Nc1c2ccccc2c2nc3no[nH]c3nc12	0
Fc1ccc(-n2ncc3c(SCc4cccnc4)ncnc32)cc1	-137.5
Cc1sc(NC(=O)c2ccco2)nc1-c1ccc2c(c1)CC(C)N2C(=O)C1CC1 (stereo not drawn)	-106.3
COc1ccc2nc(N3C(=O)C(O)=C(C(=O)c4ccco4)C3c3ccccc3OC)sc2c1 (stereo not drawn)	-114.2
Cc1nc(-c2ccc([N+](=O)[O-])cc2)nc2[nH]ccc(=O)c12	-202
CCOc1ccc(-c2nc(C)c(C(C)=O)n2O)cc1	-173
CC(=O)c1cc(C#N)c(SCc2ccc(F)cc2)nc1C	-98.2
O=[N+]([O-])c1cccc(N/N=C/c2cc([N+](=O)[O-])ccc2O)c1	-69.6
Cc1cccc(C(=O)N[C@H](C(=O)Nc2nc3ccccc3[nH]2)C(C)C)c1	0
O=C(NCCc1ccccc1)c1ccc(Cl)c([N+](=O)[O-])c1	-98.9
COc1ccc(CSc2nc3ccccc3[nH]2)cc1	-189
O=C(Nc1ccc2c(c1)OCO2)Nc1ccccn1	-85.8
SMILES	aSyn 5UTR act
CCn1nnc(NC(=O)c2ccc(-c3ccc(Cl)cc3)o2)n1	-64
Nc1[nH]n(-c2ccccc2)c(=O)c1N=Nc1ccccc1[N+](=O)[O-]	-133
O=C(COc1ccc2ccccc2c1)Nc1cccnc1Cl	-77
CCN(CC)c1ccc2cc(-c3nc4ccccc4n3C)c(=O)oc2c1	-226
Oc1ccc(/C=N/Nc2ccnc3cc(Cl)ccc23)cc1O	-78.5
Cc1ccc(-n2nc(C)c3c2OC(N)=C(C#N)C3c2cccs2)cc1 (stereo not drawn)	-91
COc1cc(C(=O)NCC(=O)N2CCN(S(=O)(=O)c3cc(C)ccc3C)CC2)cc(OC)c1OC	-75.0
CN(C)CCCN(C(=O)c1ccc2c(c1)OCCO2)c1nc2cc3c(cc2s1)OCO3	-92
COc1cc(OC)cc(C(=O)Nc2ccc3nc4n(c(=O)c3c2)CCCCC4)c1	-115
O=C(/C=C/c1ccccc1Cl)NC1CCCCC1	-118.6
CCCN(C(=O)c1ccco1)c1nnc(-c2cccc(C)c2)s1	-143.1
O=C(Nc1nc2ccccc2s1)c1cccc(S(=O)(=O)N2CCc3ccccc32)c1	-64
COc1ccc2cc(C3CC(c4cccs4)=NN3S(C)(=O)=O)c(Cl)nc2c1 (stereo not drawn)	-62
COc1ccc(N=C2S/C(=C\c3ccc(N4CCOCC4)o3)C(=O)N2CCc2c[nH]c3ccccc23)cc1	-113
CC(=O)c1c(C)[nH]c(C(=O)OCc2ccccc2)c1C	-145
Clc1ccc2c(N/N=C/c3cccnc3)ccnc2c1	-81.2
CCc1ccc(Nc2nnc(SCC(=O)NCCN3C(=O)CSC3=O)s2)cc1	-65
O=C(Nc1nc(-c2nc3ccccc3s2)cs1)C1CC1	-96
Cc1ccc(NC(=O)c2cc(C)no2)cc1	-75
COC(=O)c1ccccc1OCCCOc1ccc(C=O)cc1OC	-107
CC(=O)Nc1ccc(NC(=O)c2sc3nc4n(c(=O)c3c2C)CCCCC4)cc1	0
O=C(CCCC(=O)c1ccc(F)cc1)c1ccc(F)cc1	-118
CCN(CC)CCN(C(=O)c1cc2c(ccc3ccccc32)oc1=O)c1nc2cc3c(cc2s1)OCCO3	0
O=C(Nc1ccc(Cl)c(Cl)c1)c1ccncc1	-149
Cc1ccccc1COc1ccc(/C=C(\C#N)C(N)=O)cc1	-105
SMILES	aSyn 5UTR act
O=C(/C=C/c1ccc(F)cc1)NC(=S)N1CCN(c2ccccn2)CC1	-84.6
CC(=C/c1ccc(C(C)C)cc1)/C=N/NC(=O)c1ccncc1	-109.6
Cn1cc(/C=C/c2cc[n+](C)cc2)c2cc(Cl)ccc21	0
CCOc1ccc2[nH]c3c(NCC(C)C)ncnc3c2c1	-99
N#C/C(=C/c1ccc(N2CCCCC2)o1)C(=O)Nc1ccc(Cl)cc1	-152
CCCCc1ccc(NC(=O)C2CCCC2)cc1	-69
CCCc1ccc(OCc2ccc(C(=O)N/N=C/c3cccnc3)o2)cc1	-143
CNc1ccccc(-c2ccc3ccccc3n2)c1=O	-140.5
COc1cc(NC(=O)c2cc3sccc3n2C)cc(OC)c1	-232
Cc1ccc(/C(N)=N/OC(=O)COc2ccccc2Cl)cc1	-95.3
C/C(=N\NC(=O)c1c(Cl)cnn1C)c1ccc(NC(=O)c2ccc(Br)o2)cc1	-116
Cn1c(CN2CCCCC2)nc2cc(NC(=O)c3cccc(Br)c3)ccc21	-99
CC(=O)Oc1ccc(Cl)cc1/C=C/c1ccc2ccccc2n1	-259
Cc1ccc(NC(=O)COc2ccc(Br)cc2C)cc1	-102
Cc1ccc2nc(SCC(=O)Nc3ccc4sc(C)nc4c3)c(C#N)cc2c1	-128.6
Oc1cccc(N2Cc3ccccc3C2)c1	-82
O=[N+]([O-])c1ccccc1/C=N/OCc1ccccc1	-167
Cc1cc(NS(=O)(=O)c2ccc(NC(=O)Nc3ccc4c(c3)OCO4)cc2)no1	-71
Cc1cc(/C=C(\C#N)C(=O)NCc2cccs2)c(C)n1-c1ccccc1F	-240
